Bioassay records as filed in PubChem BioAssay.
Shown are actives, neighbours in structure and some others; about 3.8% of the full set was active somewhere.
Shn3 inh set2 = reduction of Shn3 3'UTR firefly luciferase signal, primary screen, Schnurri-3 inhibitor project, cell-based, Clone20 osteoblasts, set 2; Clone20 osteoblast Shn3 3'UTR firefly luciferase, 24 h; inhibition, % at 12.5 µM; actives 0.52% (n = 360,000); AID 588674, 2011;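 active means mean inhibition of at least 75% with every replicate also reaching 75%; inconclusive means mean inhibition at least 75% but some replicate below; inactive means mean inhibition below 75%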;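 further: 0% = median of neutral control wells and 100% = pilot-screen positive control compound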
Jurkat NFkB inh = inhibitors of induced NF-kB luciferase reporter, primary screen, TCR NF-kB activation inhibitor project, cell-based, luminescence, uHTS | Jurkat, PMA/ionomycin-induced NF-kB luciferase reporter | inhibition, % at 4 µM | actives 0.53% (n = 330,000) | AID 435003, 2010; in the data active means inhibition above about 50%
697 NFkB inh = inhibitors of PMA/ionomycin-induced NF-kB reporter, 697 cells, primary screen, B-cell NF-kB inhibitor project, cell-based, luminescence, uHTS; 697 B-cell NF-kB luciferase reporter, 16 h; inhibition, % at 4 µM; actives 0.33% (n = 330,000); AID 435022, 2010; in the data active means inhibition above about 35%
Mdm2-MdmX inh = inhibitors of human Mdm2-MdmX association, primary screen, cell-based, luminescence, split luciferase, SaOS-2, uHTS. Protein Mdm4 (Homo sapiens) + E3 ubiquitin-protein ligase Mdm2 (Homo sapiens), …. SaOS-2 split-luciferase Mdm2/MdmX complementation. inhibition, % at 8 µM. actives 3% (n = 330,000). AID 485346, 2010;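 active means inhibition of at least 50% at 8 µM in the primary screen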
Gli-Sufu block = Gli-Sufu pathway antagonists, primary screen, luciferase luminescence, Sufu-KO-LIGHT cells, uHTS; inhibition, % at 5 µM; AID 588413, 2011; Sufu-KO-LIGHT fibroblasts, Gli luciferase reporter luminescence; actives 0.74% (n = 340,000);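 active means inhibition above about 55%, limit read from the data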;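 further: 0% = DMSO-treated cells and 100% = wells with medium but no cells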
Mdm2-MdmX conf = Mdm2-MdmX complex disruptors, retested hits, confirmation, luminescence, single concentration | shares compounds with Mdm2-MdmX inh | Mdm2-MdmX binding, luminescent assay | inhibition, % at 8 µM | actives 55% (n = 10,000) | AID 489028, 2010; in the data active means inhibition above about 40%
FLuc counter = full-length luciferase signal inhibition, confirmation, counter-screen for Mdm2/MdmX interaction inhibitor project, cell-based, single concentration, SaOS-2; SaOS-2 full-length luciferase counterscreen, luminescence; actives 77% (n = 6,200); inhibition, % at 8 µM; shares compounds with Mdm2-MdmX inh;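 active means mean inhibition at 8 µM reaching about 37%, which flags the compound as non-specific, limit read from the data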;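 further: p53-null SaOS-2 cells with luciferase driven by a doxycycline-inducible promoter; compound on cells about two nights before reading with doxycycline added after day one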
Numbers without * were called inactive; ? = inconclusive; nt = no result shown.

SMILES	Shn3 inh set2	Jurkat NFkB inh	697 NFkB inh	Mdm2-MdmX inh	Gli-Sufu block	Mdm2-MdmX conf	FLuc counter
CCN(Cc1ccccc1)CC(O)COC(c1ccc(OC)cc1)c1ccc(OC)cc1 (centres undefined)	13	5	-1	10	3	nt	nt
CC(C)c1ccc(Nc2nnc(SC3CCOC3=O)s2)cc1 (centres undefined)	-1	1	-11	52*	-5	-3	nt
Cc1nc2c(sc(=S)n2Cc2ccco2)c(=O)n1CC(=O)Nc1ccc(F)cc1	19	-1	-7	52*	12	21	nt
Cn1nnnc1Sc1ncnc2scc(-c3ccc(Cl)cc3)c12	82	8	-56	100*	26	99*	52*
O=C(NC(=S)NC12CC3CC(CC(C3)C1)C2)c1ccc(F)cc1	-52	-77	-103	-27	-71	nt	nt
O=C(N/N=C/c1cccc([N+](=O)[O-])c1)c1cc(-c2ccc3c(c2)OCO3)n[nH]1	10	-5	-7	52*	34	32	nt
CCO[C@@H]1OC(C(=O)N2CCOCC2)=C[C@H](C2CC2)[C@H]1CCCO	-14	-1	5	-32	-17	nt	nt
Cn1c(Sc2ccc(Cl)cc2)c(C=O)c2ccccc21	7	6	0	81*	4	77*	57*
CCCCOc1ccc(C(=O)N/N=C/c2ccc(OCCN3CCCCC3)c(OC)c2)cc1	10	-27	-38	81*	4	22	nt
O=C(Cc1cccc(NC(=O)C2CCCN(C(=O)C3CCCC3)C2)c1)Nc1ccc(C(=O)N2CCCCC2)cc1 (centres undefined)	9	nt	nt	nt	6	nt	nt
O=C(NC(c1ccccc1)c1cc(Cl)c2cccnc2c1O)c1cccnc1 (centres undefined)	nt	20	-12	83*	nt	89*	10
CN1/C(=C\C=N\NC(=O)c2cccnc2)C(C)(C)c2ccccc21	2	7	4	12	2	nt	nt
Cc1ccc2c(c1)c1c3n2CCN(C(=O)CCl)C3CCC1 (centres undefined)	-12	-2	11	51*	9	18	92*
COC(=O)N/N=C/c1cc(Br)ccc1O	15	-7	-2	10	10	nt	nt
Cc1cccc(OCc2n(CC(=O)OC3CC(C)CCC3C(C)C)c3ccccc3[n+]2C)c1 (centres undefined)	7	45	-14	94*	46	96*	56*
COc1cccc(-n2sc3c(c2=S)-c2cc(OC)ccc2NC3(C)C)c1	24	-3	-20	51*	9	39	76*
COc1ccc(C2NCCc3c2[nH]c2ccccc32)cc1CN1CCc2cc(OC)c(OC)cc2C1C (centres undefined)	8	nt	nt	nt	-1	nt	nt
CC1(C)CC[C@]2(C(=O)O)CC[C@]3(C)C(=CC[C@@H]4[C@@]5(C)CC[C@H](O[C@@H]6O[C@H](C(=O)O)[C@@H](O)[C@H](O[C@@H]7OC[C@H](O)[C@H](O)[C@H]7O)[C@H]6O)C(C)(C)[C@@H]5CC[C@]43C)[C@@H]2C1	71	-12	3	79*	7	34	44*
COc1cc2nc(N3CCN(C(=O)OCc4ccccc4)[C@H](C(=O)NC(C)(C)C)C3)nc(N)c2cc1OC	-5	-1	-1	39	14	nt	nt
COc1ccccc1CN(C)C(=O)CN1CCN(C(=O)c2cccs2)CC1	8	-8	-13	-40	-1	nt	nt
O=C(N/N=C/c1cc(Br)ccc1O)c1ccccc1Cl	42	20	-34	66*	21	69*	35
CCCN(CC(=O)Nc1ccccc1C)C(=O)COc1c(C)cccc1C	-20	-26	-52	-8	-2	nt	nt
CN(c1ccccc1)c1ccc(/C=C(\C#N)c2nnc3n2CCCCC3)cc1[N+](=O)[O-]	-8	-11	-52	66*	1	34	nt
COc1ccc(CC(=O)NCc2cccc(Cl)c2)cc1S(=O)(=O)N1CCOCC1	-1	nt	nt	nt	nt	nt	nt
COc1cc([N+](=O)[O-])cc(/C=N/NC(=O)C(C)Nc2ccccc2C)c1O (centres undefined)	8	-4	-6	51*	1	26	67*
SMILES	Shn3 inh set2	Jurkat NFkB inh	697 NFkB inh	Mdm2-MdmX inh	Gli-Sufu block	Mdm2-MdmX conf	FLuc counter
C[C@@]12C(=O)Nc3cc(F)c(F)cc3C(=O)N1[C@H]1c3cc(Cl)ccc3OC[C@@H]1[C@@H]2c1ccccc1	25	15	16	51*	17	34	nt
COc1ccc(CN2CCc3c([nH]c4ccccc34)C2)cc1Br	10	-5	-16	69*	20	25	nt
CCOC(=O)c1sc(NC(=S)NC(=O)c2ccccc2)c(C(=O)OCC)c1C	12	4	-45	85*	18	26	nt
O=C(/C=C/c1ccco1)Nc1cccc(S(=O)(=O)N2CCOCC2)c1	-8	-13	-2	7	13	nt	nt
Cc1ccc(NC(=O)c2nc[nH]c2C(=O)NCCCCCCNC(=O)c2[nH]cnc2C(=O)Nc2ccc(C)cc2)cc1	1	9	6	70*	-2	11	nt
Cc1cccc(Nc2nc(N3CCOCC3)nc(N3CCOCC3)n2)c1	35	-25	31	51*	22	36	nt
CCCCn1c(SCC(=O)Nc2nccs2)nc2ccccc2c1=O	24	-1	1	65*	11	4	nt
O=C(CSc1nc2ccccc2s1)N/N=C/c1ccccc1C(=O)O	-15	-72	-85	66*	-4	82*	119*
CCc1cc2ccccc2nc1SCC(=O)Nc1cc(C)on1	5	9	-4	27	0	nt	nt
Cc1cccc(-c2nnn(Cc3nnc(NC(=O)c4ccccc4)s3)n2)c1	-18	9	0	71*	2	-6	nt
CCN(CC)CCNc1ncnc2c1sc1nc(N3CCOCC3)c3c(c12)CC(C)(C)SC3	22	17	-26	63*	9	40	54*
CCN(c1ccccc1)S(=O)(=O)c1ccc(Cl)c(NC(=O)c2ccc(=O)[nH]n2)c1	-8	5	9	53*	-5	-3	nt
